From ChEMBL document CHEMBL1157539, “Thousands of chemical starting points for antimalarial lead identification” (Nature, 2010)

system: HepG2; assay: GSK_TCMDC: Percent inhibition of human HepG2 cell line. Test compounds present at 10uM.; format: functional

| SMILES | Inhibition [%] |
| --- | --- |
| Fc1cccc(COc2ccc(Nc3ncnc4ccc(C#C[C@H]5CCCN5)cc34)cc2Cl)c1 | 7 |
| c1cncc(-c2cccc(CNc3nccc(Nc4ccc(OCCN5CCOCC5)cc4)n3)c2)c1 | 1 |
| O=C(Nc1ccc(Cl)cc1C(=O)Nc1cccc(F)c1)c1ccc([N+](=O)[O-])cc1 | 10 |
| CN1CCCN(Cc2cccc(-c3cccc(NC(=O)c4cccc(C#N)c4)c3)c2)CC1.O=C(O)C(F)(F)F | 18 |
| Cn1cncc1C(=O)NC1CCN(c2ccnc(Nc3ccc(F)cc3)n2)C1 (stereo not given) | 2 |
| Cc1cccc(CN2CCN(c3ncc(C(=O)NC4CC4)cc3Cl)CC2)c1.O=C(O)C(F)(F)F | 2 |
| O=S(=O)(c1cccc(C(F)(F)F)c1)N1CCC(CO)(Cc2cccc(C(F)(F)F)c2)CC1 | 3 |
| Cl.N#Cc1ccc(C2CCN(CC[C@H](N)Cc3ccc(Cl)s3)CC2)cc1 | 31 |
| O=C(Nc1cccnc1)c1cc(C(=O)Nc2cccnc2)cc([N+](=O)[O-])c1 | 0 |
| Cc1nc2ccc(F)cc2n1C1CCN(C(=O)Cc2ccc(F)c(F)c2)CC1 | 2 |
| O=CO.Oc1ccccc1CNCc1ccc(-c2cnc(N3CCCC(c4ccccc4)C3)nc2)cc1 (stereo not given) | 6 |
| CCn1c(Sc2ccc(C#N)c([N+](=O)[O-])c2)nnc1-c1cccc(Cl)c1 | 0 |
| COc1ccc(-c2ccc3c(-c4ccc(F)cc4)cnc(N)c3c2)cn1 | 4 |
| CCN1CCN(c2ccc(NC(=O)c3cc4c(C)nn(-c5ccccc5)c4s3)cc2C)CC1 | 32 |
| CS(=O)(=O)c1ccc2[nH]c(-c3cc(-c4ccc(OCCN5CCOCC5)cc4)cnc3N)nc2c1.O=C(O)C(F)(F)F | 43 |
| CN(C)c1ccc(-c2nc3cc(N)ccc3[nH]2)cc1 | 1 |
| CCCCOc1ccc(C(O)C(CN2CCCCC2)c2ccccc2)cc1 (stereo not given) | 7 |
| CCOc1c(Br)cc(C)cc1CNCCCNc1nc2ccccc2[nH]1.Cl | 24 |
| O=C(NCC1CCN(CC2CCCCC2)C1)c1cc(-c2cccc(C(F)(F)F)c2)cs1.O=C(O)C(F)(F)F (stereo not given) | 47 |
| COCC(=O)Nc1nc2ccccc2[nH]1 | 0 |

| SMILES | Inhibition [%] |
| --- | --- |
| Cc1ccc(NC(=O)C2CCC2)cc1-c1ccc(C(=O)NCC2CC2)cc1 | 13 |
| Fc1ccc2[nH]c(-c3cccc(-c4cccc(CNCC5CCCO5)c4)c3)nc2c1.O=C(O)C(F)(F)F (stereo not given) | 40 |
| Cn1cnc(CCNC(=O)c2cccc(-c3csc(-c4nc5ccccc5[nH]4)c3)c2)c1 | 33 |
| Cc1cccc2nc(-c3ccc(-c4ccc(NC(=O)Nc5ccc(F)c(F)c5F)cc4)s3)[nH]c12 | 58 |
| COc1ccc(CNC2Cc3ccccc3C2)cc1-c1ccc(S(=O)(=O)NCCN2CCCC2)cc1.O=C(O)C(F)(F)F | 40 |
| CN(C)c1ccc(C=CC(=O)NC(=O)c2ccccc2O)cc1 | 6 |
| CC(C)(C)NCc1cc(Nc2ccnc3cc(Cl)ccc23)ccc1F | 21 |
| CCOC(=O)c1ccc(NC(=O)N[C@@H](Cc2ccc(O)cc2)C(=O)NC2CCN(Cc3ccc4c(c3)OCO4)CC2)cc1.O=C(O)C(F)(F)F | 0 |
| Cc1c(NC(=O)COc2ccc(Cl)cc2C(=O)c2cc(F)cc(C(F)(F)F)c2)ccc2ncsc12 | 0 |
| CNCc1cccc2nc(-c3ccc(Cc4cc(Cl)ccc4OCC(C)C)o3)[nH]c12.Cl | 20 |
| CN(C)CCCNCCS(=O)(=O)c1cccc(Nc2ccc(-c3cccc(N(C)C)c3)cn2)c1 | 19 |
| O=C(O)C(F)(F)F.c1cc(CNCCc2ccncc2)cc(-c2ccc(-c3nc4ccccc4[nH]3)cc2)c1 | 28 |
| CCOC(=O)c1c[nH]c2c(ccc3ccccc32)c1=O | 0 |
| Nc1c(Cl)cc(C(O)CNCCCCCOCCc2ccc3occc3c2)cc1Cl (stereo not given) | 0 |
| Cc1ccc(Nc2ccnc(Nc3ccc(F)c(Cl)c3)n2)cc1O.Cl | 9 |
| CC(C)(C)c1cc2cc(Nc3ccnc4cc(-c5nccs5)ccc34)ccc2[nH]1.Cl | 5 |
| COc1ccc(-c2nonc2NC(=O)c2ccc(C(C)(C)C)cc2)cc1OC | 0 |
| CN1CCN(c2ccnc3ccc(NC(=O)Nc4ccc(Br)cc4)cc23)CC1 | 12 |
| CC(=O)N1CCC(C(=O)Nc2ccc(-c3cccc(-c4nc5cccc(C)c5[nH]4)c3)cc2)CC1 | 85 |
| CC(C)CN1CCCN(Cc2cccc(NC(=O)c3ccc(-c4ccccc4)cc3)c2)CC1.O=C(O)C(F)(F)F | 30 |
